We go through eleven compounds from ChEMBL document CHEMBL3988442, “University of Dundee, Small-Polar-MMV Screening Library” (2021).

What all share (parameters): scale not given: direction of the effect not stated beside the values
Experiment [1] has as its target Protein translocase subunit SecA (Escherichia coli (strain K12)) (UniProt P10408). Kind of experiment: Assay to Identify E. coli SecA ATPase Inhibitors. It counts as functional. Particulars: 30 µM.
Experiment [2] has as its target T1, Ubiquitin-activating enzyme e1, putative (Leishmania donovani (strain BPK282A1)) (UniProt E9BSI1).
T1 sequence (whole entry): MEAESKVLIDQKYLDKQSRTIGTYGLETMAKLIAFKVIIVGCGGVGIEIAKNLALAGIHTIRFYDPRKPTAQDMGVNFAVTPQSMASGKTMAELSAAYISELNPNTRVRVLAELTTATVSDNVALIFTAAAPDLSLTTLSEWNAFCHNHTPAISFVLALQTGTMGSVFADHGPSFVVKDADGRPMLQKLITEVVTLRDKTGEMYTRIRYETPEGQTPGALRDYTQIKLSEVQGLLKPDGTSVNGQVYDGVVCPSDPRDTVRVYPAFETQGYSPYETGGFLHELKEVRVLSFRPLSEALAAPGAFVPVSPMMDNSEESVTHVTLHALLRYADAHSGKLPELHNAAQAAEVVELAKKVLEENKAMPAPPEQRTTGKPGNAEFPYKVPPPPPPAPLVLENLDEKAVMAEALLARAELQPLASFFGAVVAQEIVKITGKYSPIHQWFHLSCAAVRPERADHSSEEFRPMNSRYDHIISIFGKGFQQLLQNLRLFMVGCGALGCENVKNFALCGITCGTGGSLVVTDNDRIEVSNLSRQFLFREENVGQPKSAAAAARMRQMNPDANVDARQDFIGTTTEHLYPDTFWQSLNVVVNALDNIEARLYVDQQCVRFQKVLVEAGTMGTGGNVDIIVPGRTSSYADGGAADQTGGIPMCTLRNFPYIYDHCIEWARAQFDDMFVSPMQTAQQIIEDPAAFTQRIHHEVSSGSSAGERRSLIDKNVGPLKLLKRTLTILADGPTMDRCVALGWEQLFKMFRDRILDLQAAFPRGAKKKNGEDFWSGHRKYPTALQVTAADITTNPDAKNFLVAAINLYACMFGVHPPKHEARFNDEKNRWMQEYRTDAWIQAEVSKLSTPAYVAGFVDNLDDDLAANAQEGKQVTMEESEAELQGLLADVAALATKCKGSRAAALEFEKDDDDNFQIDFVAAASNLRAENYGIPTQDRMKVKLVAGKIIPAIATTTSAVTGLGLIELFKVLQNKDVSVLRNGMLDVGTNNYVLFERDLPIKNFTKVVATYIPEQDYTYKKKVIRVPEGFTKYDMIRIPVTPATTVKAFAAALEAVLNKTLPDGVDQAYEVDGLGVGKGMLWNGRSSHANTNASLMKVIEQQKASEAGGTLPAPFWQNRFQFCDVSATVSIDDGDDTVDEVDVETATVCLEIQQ
In words: Leishmania donovani Ubiquitin Activating Enzyme (LdE1). It counts as functional. Particulars: 30 µM.

Experiment [3] addresses AMP-activated protein kinase, AMPK (Homo sapiens) (UniProt P54646+O43741+P54619+Q9UGJ0+Q9Y478+Q13131+Q9UGI9). Kind of experiment: AMP-dependent Kinase enzyme assay. An in vitro enzyme assay that detects ADP turnover that is directly proportional to AMPK activity. This uses naive AMPK that is activated during the assay with MK-8722. It counts as functional. Particulars: 30 µM.

Experiment [4] concerns the target Sialic acid-binding Ig-like lectin 9 (Homo sapiens) (UniProt Q9Y336). Kind of experiment: Hs-Siglec9 ALPHAscreen SOP 20170721. Particulars: 10 µM. A general note: Bead proximity is the source of the signal in Alpha formats.
A further experiment relates to Trypanosoma cruzi. Kind of experiment: Trypanosoma cruzi phosphomannomutase and mannose-1-phosphate guanylyltransferase assay. It counts as functional. Particulars: 10 µM.
For experiment [5], the target named is T2, Arginase-2, mitochondrial (Homo sapiens) (UniProt P78540).
T2 sequence (whole entry): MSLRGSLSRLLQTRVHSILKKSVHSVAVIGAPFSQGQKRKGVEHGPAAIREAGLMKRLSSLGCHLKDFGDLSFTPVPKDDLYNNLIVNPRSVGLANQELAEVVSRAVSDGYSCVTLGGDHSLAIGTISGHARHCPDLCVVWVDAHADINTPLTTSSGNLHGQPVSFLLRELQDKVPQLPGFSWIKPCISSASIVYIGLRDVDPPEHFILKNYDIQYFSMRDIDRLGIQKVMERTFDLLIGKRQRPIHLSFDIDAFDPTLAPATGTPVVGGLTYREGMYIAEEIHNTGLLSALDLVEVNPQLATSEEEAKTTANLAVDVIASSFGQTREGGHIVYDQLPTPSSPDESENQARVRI
In words: in vitro enzyme assay to detect the production of urea directly proportional to the activity of Arginase II. Also: in the data most compounds retested in dose-response had high values. It counts as functional. Particulars: 33.3 µM.

Experiment [6] concerns the target T3, Proteasome subunit beta (Trypanosoma cruzi) (UniProt O96673).
T3 sequence (whole entry): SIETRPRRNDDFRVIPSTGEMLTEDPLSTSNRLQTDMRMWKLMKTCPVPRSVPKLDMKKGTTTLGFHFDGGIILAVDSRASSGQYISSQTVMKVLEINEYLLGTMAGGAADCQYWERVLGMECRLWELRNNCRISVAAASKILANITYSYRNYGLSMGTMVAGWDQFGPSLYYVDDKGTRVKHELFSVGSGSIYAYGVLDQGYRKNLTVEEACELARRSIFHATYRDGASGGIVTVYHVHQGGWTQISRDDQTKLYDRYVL
Kind of experiment: Trypanosoma cruzi proteasome chymotrypsin-like activity (TcProtChymo) assay. Also: in the data most compounds retested in dose-response had high values. Particulars: 9.37 µM. Format: functional.

The species entered for a further experiment is Homo sapiens. In words: To identify inhibition of the IFN signalling (Jak-Stat) pathway via expression of an eGFP reporter gene under the control of an IFN-stimulated response element (ISRE) containing MxA promoter. Particulars: 30 µM. Format: functional. On the technique in general: In a reporter assay the amount or activity of a reporter protein is the signal.

Experiment [7] has as its target T4, Tyrosyl-tRNA synthetase, putative (Trypanosoma cruzi (strain CL Brener)) (UniProt Q4DSP6).
T4 sequence (whole entry): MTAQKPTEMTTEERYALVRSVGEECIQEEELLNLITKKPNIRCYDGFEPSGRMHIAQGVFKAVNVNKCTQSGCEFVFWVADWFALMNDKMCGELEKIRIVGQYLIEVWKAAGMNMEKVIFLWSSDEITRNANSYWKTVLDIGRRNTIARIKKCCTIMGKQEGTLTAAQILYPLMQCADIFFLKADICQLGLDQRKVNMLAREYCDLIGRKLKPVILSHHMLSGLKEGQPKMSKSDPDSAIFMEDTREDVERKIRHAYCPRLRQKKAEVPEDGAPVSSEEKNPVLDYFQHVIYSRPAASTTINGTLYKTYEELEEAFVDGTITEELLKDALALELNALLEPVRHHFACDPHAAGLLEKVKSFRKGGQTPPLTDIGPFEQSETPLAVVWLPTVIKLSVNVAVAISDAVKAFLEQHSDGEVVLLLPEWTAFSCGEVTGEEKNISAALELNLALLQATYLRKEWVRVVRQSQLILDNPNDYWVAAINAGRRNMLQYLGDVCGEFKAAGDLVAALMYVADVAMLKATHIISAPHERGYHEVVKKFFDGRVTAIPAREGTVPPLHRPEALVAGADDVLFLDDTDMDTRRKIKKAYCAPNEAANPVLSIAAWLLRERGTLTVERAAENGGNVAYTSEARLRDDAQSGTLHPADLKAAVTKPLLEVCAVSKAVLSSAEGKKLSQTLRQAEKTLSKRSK
In words: Trypanosoma cruzi tyrosyl tRNA synthetase (TcYRS) _High Tyrosine SOP. Also: in the data most compounds retested in dose-response had high values. Format: functional. Particulars: 30 µM.

Experiment [8] addresses T4, Tyrosyl-tRNA synthetase, putative (Trypanosoma cruzi (strain CL Brener)). Kind of experiment: Trypanosoma cruzi tyrosyl tRNA synthetase (TcYRS) SOP. It counts as functional. Particulars: 30 µM.
For experiment [9], the target named is Chromo domain-containing protein 1 (Saccharomyces cerevisiae (strain ATCC 204508 / S288c) (Baker's yeast)) (UniProt P32657). Kind of experiment: ScCHD-1 Enzyme Inhibition Assay. Also: in the data most compounds retested in dose-response had high values. Format: functional. Particulars: 30 µM.

Each structure is given as a SMILES string. For some of these results: Entries with a potency or affinity are not part of this list.

Chromo domain-containing protein 1 (Saccharomyces cerevisiae (strain ATCC 204508 / S288c) (Baker's yeast)), sequence (P32657 whole entry, the tested form may be a part): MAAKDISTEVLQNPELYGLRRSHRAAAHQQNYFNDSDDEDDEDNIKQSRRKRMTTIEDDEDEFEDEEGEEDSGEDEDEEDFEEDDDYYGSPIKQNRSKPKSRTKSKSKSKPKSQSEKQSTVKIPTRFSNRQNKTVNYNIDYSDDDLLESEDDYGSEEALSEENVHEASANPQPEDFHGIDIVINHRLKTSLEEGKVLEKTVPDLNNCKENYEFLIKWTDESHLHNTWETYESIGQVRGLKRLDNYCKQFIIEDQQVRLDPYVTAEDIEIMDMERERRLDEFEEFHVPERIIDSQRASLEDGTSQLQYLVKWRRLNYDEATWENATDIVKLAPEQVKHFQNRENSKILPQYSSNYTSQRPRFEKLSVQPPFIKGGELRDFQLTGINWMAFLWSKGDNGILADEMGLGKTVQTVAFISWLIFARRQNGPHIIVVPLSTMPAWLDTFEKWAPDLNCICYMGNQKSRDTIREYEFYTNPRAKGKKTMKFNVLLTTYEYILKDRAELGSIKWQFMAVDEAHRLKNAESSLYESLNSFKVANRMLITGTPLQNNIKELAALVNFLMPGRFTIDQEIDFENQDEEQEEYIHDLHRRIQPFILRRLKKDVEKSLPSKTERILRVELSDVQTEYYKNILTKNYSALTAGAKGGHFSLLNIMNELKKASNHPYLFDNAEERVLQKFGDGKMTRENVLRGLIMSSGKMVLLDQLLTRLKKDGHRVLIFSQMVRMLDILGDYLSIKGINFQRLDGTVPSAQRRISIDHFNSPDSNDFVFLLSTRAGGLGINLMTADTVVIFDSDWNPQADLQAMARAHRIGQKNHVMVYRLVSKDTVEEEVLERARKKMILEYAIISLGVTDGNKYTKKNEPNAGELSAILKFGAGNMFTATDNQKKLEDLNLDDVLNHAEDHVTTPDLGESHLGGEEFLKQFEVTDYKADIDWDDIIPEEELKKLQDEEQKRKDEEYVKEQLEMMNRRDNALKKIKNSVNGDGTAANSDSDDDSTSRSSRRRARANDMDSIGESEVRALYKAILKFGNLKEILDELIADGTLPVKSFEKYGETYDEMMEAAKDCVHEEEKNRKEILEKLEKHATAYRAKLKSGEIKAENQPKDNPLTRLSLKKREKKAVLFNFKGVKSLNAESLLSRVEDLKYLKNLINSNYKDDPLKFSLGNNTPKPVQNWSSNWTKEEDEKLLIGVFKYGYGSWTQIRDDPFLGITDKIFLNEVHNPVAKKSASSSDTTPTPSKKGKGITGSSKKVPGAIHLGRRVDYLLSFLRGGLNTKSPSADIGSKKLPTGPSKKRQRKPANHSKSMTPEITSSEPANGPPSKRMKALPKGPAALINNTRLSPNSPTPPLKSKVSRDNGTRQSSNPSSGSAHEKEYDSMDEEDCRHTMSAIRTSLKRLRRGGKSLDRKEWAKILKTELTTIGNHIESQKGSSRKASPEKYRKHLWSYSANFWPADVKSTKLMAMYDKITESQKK
Sialic acid-binding Ig-like lectin 9 (Homo sapiens), sequence (Q9Y336 whole entry): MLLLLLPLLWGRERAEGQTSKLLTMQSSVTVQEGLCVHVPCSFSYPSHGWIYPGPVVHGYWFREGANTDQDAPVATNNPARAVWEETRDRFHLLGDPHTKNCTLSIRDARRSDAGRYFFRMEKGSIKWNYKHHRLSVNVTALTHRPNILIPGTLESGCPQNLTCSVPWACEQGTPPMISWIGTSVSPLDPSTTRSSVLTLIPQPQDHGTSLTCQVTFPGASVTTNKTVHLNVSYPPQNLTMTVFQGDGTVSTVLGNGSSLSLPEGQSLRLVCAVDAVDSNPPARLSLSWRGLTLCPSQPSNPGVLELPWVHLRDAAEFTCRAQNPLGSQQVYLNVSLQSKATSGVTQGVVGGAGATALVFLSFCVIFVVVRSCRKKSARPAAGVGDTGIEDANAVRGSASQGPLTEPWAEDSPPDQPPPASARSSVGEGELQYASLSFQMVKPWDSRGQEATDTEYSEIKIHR
Protein translocase subunit SecA (Escherichia coli (strain K12)), sequence (P10408 whole entry): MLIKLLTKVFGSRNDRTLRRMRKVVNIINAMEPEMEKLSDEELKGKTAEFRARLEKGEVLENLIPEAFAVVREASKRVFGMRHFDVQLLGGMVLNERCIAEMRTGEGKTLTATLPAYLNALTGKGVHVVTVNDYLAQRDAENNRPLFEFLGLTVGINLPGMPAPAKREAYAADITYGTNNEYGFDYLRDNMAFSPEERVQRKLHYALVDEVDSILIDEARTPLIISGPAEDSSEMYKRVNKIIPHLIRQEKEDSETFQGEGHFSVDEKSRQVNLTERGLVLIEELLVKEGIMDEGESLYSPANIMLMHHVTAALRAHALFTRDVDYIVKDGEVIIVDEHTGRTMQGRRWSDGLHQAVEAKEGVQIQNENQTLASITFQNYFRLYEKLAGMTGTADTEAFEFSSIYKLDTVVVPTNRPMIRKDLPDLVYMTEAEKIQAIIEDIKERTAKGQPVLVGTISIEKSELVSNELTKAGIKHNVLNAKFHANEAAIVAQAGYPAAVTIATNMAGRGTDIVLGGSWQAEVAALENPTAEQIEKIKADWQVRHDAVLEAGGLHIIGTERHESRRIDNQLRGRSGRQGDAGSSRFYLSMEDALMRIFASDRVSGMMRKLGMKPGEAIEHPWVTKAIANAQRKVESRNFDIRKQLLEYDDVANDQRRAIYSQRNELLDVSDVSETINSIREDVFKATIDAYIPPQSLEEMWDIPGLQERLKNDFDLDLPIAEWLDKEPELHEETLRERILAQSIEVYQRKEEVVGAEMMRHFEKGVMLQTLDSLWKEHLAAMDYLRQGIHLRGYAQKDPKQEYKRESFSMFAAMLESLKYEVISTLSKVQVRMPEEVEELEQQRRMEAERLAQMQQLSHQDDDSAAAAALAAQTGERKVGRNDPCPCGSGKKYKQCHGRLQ

As to `CN1CCN(C(=O)[C@H]2C[C@@H]3CCN(c4ncc(F)cn4)C[C@@H]3O2)CC1`, the Percent Effect is 1.76% in experiment [1]; 8% in [2]; 10% in experiment [3]; 14.4% in experiment [4]; -2.51% with Trypanosoma cruzi; -53.2% in experiment [5]. For the same compound, the Percent Effect in experiment [6] was 10.3%; in the experiment listed under Homo sapiens, 7.21%; in [7], 0%; in experiment [8], 17.5%; in [9], -8.06%.
`Cc1ccccc1Oc1ncccc1CNS(C)(=O)=O`: the Percent Effect in experiment [1] is -5.18%; in [2], 15.6%; in experiment [3] it was -0.858%; in [4], 12.6%; in the experiment with Trypanosoma cruzi, 8.16%; in experiment [5], -8.28%. Moreover, the Percent Effect was 1.33% in [6]; 0.0503% in the experiment filed under Homo sapiens; 5.38% in [7]; 11.1% in [8]; -7.62% in [9].
As to `CC(C)(C)c1n[nH]c(C2CN(C(=O)c3cc(C4CC4)on3)CCO2)n1` (stereo unspecified), the Percent Effect in experiment [1] is -2.82%; in experiment [2], 7.89%; in experiment [3], 1.22%; in experiment [4], -5.79%; in the experiment with Trypanosoma cruzi, 5.55%; in experiment [5], -8.28%. The Percent Effect is -4.7% in experiment [6]; 0.97% in the experiment listed under Homo sapiens; 1.06% in experiment [7]; 5.2% in experiment [8]; -10.8% in experiment [9].
In the case of `Cn1ccc(C(=O)N2CCCC(Cc3cccc4ncccc34)C2)n1` (stereo unspecified), the Percent Effect is -7.55% in experiment [1]; 14.9% in experiment [2]; -6.32% in [3]; 5% in experiment [4]; 4.74% with Trypanosoma cruzi; -4.41% in experiment [5]. In addition, the Percent Effect in experiment [6] is 7.33%; in the experiment filed under Homo sapiens, 49.9%; in [7], 3.23%; in experiment [8], -6.49%; in experiment [9], -12%.
On to `CCN(CC)C(=O)c1nnn(-c2ccc(C)cc2)c1C1CC1`, for which the Percent Effect in [1] was -2.41%; in [2] it was 13.5%; in experiment [3], -1.1%; in experiment [4], 9.18%; with Trypanosoma cruzi, 6.04%; in experiment [5] it was 1.29%. Moreover, the Percent Effect in experiment [6] is -1.62%; in the experiment listed under Homo sapiens, 6.05%; in experiment [7] it was 0%; in experiment [8], 18.3%; in [9], -3.92%.
Turning to `COCCN(C)C(=O)Cn1cccc(OC)c1=O`, the Percent Effect in experiment [1] is -0.736%; in experiment [2], 5.48%; in experiment [3] it was -9.15%; in experiment [4], 4.8%; with Trypanosoma cruzi, -8.53%; in [5], 3.99%. Further, the Percent Effect was 18.4% in experiment [6]; 4.06% in the experiment listed under Homo sapiens; -3.12% in [7]; -1.24% in experiment [8]; -2.41% in [9].
`COc1cc(N2C[C@@H]3COC[C@]3(COCc3cccc(C)n3)C2)ncn1`: the Percent Effect in [1] is -0.6%; in experiment [2], 2.7%; in experiment [3], 3.71%; in experiment [4] it was 5.38%; in the experiment on Trypanosoma cruzi it was 4.79%; in experiment [5], 0.955%. In addition, the Percent Effect came out at 17.7% in [6]; 27.6% in the experiment filed under Homo sapiens; 1.08% in [7]; 2.56% in [8]; 2.03% in [9].
With `Cc1cc(F)ccc1CN1CCC(O)(CN2CCCCC2)C1` (stereo unspecified), the Percent Effect in experiment [1] was -6.21%; in experiment [2], 5.33%; in [3], -7.83%; in [4] it was 3.56%; with Trypanosoma cruzi, -1.46%; in [5], -1.04%. The Percent Effect was 19.2% in experiment [6]; -1.85% in the experiment listed under Homo sapiens; 4.92% in experiment [7]; 8.64% in [8]; -4.93% in experiment [9].
Regarding `Cc1cccc(-c2ccc(C(=O)NCC3CCOC3)c(=O)[nH]2)c1` (stereo unspecified), the Percent Effect in experiment [1] is -2.02%; in experiment [2] it was 10.8%; in [3], -7.21%; in experiment [4] it was 7.34%; with Trypanosoma cruzi it was -0.472%; in [5], -4.41%. Further, the Percent Effect is -0.18% in [6]; 12.2% in the experiment listed under Homo sapiens; 5.42% in [7]; 11.1% in experiment [8]; -8.03% in experiment [9].
Take `CCn1cnnc1C1CCN(C(=O)c2cccc3c2ccn3C)CC1`: the Percent Effect in [1] is -5.72%; in experiment [2], 18.2%; in [3], -2.51%; in experiment [4] it was 0.647%; with Trypanosoma cruzi, 3.37%; in [5], -4.63%. Moreover, the Percent Effect in [6] is 7.43%; in the experiment filed under Homo sapiens, -1.75%; in experiment [7] it was 7.77%; in experiment [8] it was 24.4%; in [9], -13.2%.
`COCCN1CC[C@@H]2OC[C@H](C(=O)NCc3cccs3)C[C@@H]2C1`: the Percent Effect in [1] was 0.484%; in experiment [2], 13.5%; in [3], 0.443%; in [4], -15.8%; in the experiment on Trypanosoma cruzi, -3.23%; in [5] it was 1.59%. Moreover, the Percent Effect was 8.3% in experiment [6]; -0.0889% in the experiment listed under Homo sapiens; -2.16% in experiment [7]; 5.13% in experiment [8]; -5% in [9].
